Test results from the supplement of paper PMC11732987, “Enantioselective OTUD7B fragment discovery through chemoproteomics screening and high-throughput optimisation” (Communications Chemistry, 2025).
A number with no mark means an inactive call.

How the values were obtained:
Test in all cases: log2 ratio of Biotin-Ahx-Ub-VS probe labelling (fragment/DMSO); higher = less target engagement (more negative = stronger competition), active = hit call of the paper (q ≤ 0.05, log2 ratio ≤ -1)
Settings in all cases: compound concentration: 200 uM; treatment time: 3 h
[1] = biological target: T1, OTUD6B (UniProt Q8N6M0)
T1 sequence (whole entry): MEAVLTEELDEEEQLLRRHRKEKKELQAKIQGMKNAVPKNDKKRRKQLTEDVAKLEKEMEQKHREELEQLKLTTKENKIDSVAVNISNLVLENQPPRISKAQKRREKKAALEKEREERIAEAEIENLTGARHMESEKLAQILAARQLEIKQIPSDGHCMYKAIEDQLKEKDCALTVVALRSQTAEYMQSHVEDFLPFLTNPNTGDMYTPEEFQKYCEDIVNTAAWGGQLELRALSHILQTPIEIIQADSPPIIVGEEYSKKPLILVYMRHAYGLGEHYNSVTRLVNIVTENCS
How it was run: (§1)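 HEK293T lysate (495 µg per sample, in Tris/CHAPS/IGEPAL buffer with protease inhibitors) was treated in triplicate with fragment at 200 µM or with DMSO for 3 h. It was then treated with Biotin-Ahx-Ub-VS (0.5 µM final) for 1 h. Labelled DUBs were NeutrAvidin-enriched, digested with LysC and trypsin, and run by diaPASEF LC-MS/MS. Spectronaut label-free quantities were global-median-normalised. Values are average log2 ratios fragment/DMSO by unpaired t-test, using proteins with ≥2 unique peptides.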

[2] = biological target: T2, OTUD7B (UniProt Q6GQQ9)
T2 sequence (whole entry): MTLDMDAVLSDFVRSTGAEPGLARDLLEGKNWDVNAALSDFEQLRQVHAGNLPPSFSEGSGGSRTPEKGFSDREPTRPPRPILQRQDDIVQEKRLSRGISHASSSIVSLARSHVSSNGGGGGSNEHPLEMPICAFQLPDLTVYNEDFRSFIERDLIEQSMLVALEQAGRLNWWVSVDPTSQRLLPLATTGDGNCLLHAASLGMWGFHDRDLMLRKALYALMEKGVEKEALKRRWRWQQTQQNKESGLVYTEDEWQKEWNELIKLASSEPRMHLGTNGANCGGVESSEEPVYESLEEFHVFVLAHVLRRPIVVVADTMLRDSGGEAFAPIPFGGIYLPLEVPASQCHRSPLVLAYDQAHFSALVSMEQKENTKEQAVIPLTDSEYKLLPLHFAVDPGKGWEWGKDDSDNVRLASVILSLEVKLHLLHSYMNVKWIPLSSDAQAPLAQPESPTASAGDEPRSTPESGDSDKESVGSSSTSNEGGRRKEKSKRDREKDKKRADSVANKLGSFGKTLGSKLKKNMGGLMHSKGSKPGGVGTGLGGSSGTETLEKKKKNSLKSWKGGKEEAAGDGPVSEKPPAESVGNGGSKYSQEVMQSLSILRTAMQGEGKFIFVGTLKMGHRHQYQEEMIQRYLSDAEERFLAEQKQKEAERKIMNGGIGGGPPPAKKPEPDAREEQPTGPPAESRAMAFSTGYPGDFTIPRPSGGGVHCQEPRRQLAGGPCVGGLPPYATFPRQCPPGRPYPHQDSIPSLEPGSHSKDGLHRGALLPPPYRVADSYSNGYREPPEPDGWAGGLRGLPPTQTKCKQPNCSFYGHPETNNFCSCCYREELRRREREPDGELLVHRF
How it was run: as §1

[3] = biological target: PRPF8 (UniProt Q6P2Q9)
How it was run: as §1

[4] = biological target: T3, PSMD7 (UniProt P51665)
T3 sequence (whole entry): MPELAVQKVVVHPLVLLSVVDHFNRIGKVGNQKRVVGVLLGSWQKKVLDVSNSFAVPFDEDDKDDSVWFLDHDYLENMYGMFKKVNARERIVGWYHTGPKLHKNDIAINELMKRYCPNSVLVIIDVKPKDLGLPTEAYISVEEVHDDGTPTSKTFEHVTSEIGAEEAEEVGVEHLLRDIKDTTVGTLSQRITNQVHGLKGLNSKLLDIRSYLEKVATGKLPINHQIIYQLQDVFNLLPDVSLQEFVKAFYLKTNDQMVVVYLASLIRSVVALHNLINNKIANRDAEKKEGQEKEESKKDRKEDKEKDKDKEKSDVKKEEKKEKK
How it was run: as §1

[5] = biological target: UCHL1 (UniProt P09936)
Chain of UCHL1 (P09936 whole entry, looked up): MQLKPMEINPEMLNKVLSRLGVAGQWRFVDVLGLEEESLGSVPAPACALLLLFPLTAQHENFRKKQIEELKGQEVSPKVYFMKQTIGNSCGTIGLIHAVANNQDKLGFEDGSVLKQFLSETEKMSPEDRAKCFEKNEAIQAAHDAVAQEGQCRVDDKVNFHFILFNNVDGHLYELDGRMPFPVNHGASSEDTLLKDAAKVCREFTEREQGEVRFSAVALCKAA
How it was run: as §1

[6] = biological target: T4, UCHL3 (UniProt P15374)
T4 sequence (whole entry): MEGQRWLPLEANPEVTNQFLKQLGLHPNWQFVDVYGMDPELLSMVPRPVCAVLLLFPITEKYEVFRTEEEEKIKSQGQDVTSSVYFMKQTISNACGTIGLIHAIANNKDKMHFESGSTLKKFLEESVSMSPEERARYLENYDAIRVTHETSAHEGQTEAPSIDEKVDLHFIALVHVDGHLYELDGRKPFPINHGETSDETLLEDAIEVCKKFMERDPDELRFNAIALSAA
How it was run: as §1

[7] = biological target: T5, UCHL5 (UniProt Q9Y5K5)
T5 sequence (whole entry): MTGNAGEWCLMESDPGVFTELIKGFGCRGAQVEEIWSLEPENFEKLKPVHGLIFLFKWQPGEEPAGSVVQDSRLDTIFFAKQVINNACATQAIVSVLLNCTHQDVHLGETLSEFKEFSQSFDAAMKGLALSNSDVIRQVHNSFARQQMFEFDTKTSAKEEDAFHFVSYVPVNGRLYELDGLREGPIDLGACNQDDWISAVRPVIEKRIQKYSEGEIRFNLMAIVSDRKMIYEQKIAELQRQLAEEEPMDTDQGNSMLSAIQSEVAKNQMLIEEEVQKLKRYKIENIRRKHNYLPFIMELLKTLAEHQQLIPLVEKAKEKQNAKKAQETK
How it was run: as §1

[8] = biological target: USP10 (UniProt Q14694)
Chain of USP10 (Q14694 whole entry): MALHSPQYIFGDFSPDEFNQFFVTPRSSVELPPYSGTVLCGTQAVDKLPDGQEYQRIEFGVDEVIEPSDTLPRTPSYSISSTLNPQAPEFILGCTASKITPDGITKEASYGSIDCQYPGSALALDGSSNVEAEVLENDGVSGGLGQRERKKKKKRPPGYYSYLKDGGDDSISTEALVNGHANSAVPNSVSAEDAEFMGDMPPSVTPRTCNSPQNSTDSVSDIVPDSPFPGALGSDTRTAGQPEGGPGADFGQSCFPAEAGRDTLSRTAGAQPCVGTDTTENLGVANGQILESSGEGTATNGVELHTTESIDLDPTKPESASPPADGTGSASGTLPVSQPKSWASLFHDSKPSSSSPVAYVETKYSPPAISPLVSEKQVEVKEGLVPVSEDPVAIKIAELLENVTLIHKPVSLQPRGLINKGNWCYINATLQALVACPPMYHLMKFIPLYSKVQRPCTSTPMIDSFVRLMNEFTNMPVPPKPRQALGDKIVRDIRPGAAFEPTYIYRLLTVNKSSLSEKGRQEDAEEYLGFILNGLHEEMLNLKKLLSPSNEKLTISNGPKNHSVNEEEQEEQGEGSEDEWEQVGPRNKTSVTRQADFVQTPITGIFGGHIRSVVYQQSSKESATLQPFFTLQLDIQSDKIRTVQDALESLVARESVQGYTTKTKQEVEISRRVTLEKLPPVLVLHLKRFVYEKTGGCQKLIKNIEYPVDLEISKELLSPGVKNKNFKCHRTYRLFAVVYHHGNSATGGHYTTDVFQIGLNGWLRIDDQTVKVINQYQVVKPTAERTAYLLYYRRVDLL
How it was run: as §1

[9] = biological target: T6, USP15 (UniProt Q9Y4E8)
T6 sequence (whole entry): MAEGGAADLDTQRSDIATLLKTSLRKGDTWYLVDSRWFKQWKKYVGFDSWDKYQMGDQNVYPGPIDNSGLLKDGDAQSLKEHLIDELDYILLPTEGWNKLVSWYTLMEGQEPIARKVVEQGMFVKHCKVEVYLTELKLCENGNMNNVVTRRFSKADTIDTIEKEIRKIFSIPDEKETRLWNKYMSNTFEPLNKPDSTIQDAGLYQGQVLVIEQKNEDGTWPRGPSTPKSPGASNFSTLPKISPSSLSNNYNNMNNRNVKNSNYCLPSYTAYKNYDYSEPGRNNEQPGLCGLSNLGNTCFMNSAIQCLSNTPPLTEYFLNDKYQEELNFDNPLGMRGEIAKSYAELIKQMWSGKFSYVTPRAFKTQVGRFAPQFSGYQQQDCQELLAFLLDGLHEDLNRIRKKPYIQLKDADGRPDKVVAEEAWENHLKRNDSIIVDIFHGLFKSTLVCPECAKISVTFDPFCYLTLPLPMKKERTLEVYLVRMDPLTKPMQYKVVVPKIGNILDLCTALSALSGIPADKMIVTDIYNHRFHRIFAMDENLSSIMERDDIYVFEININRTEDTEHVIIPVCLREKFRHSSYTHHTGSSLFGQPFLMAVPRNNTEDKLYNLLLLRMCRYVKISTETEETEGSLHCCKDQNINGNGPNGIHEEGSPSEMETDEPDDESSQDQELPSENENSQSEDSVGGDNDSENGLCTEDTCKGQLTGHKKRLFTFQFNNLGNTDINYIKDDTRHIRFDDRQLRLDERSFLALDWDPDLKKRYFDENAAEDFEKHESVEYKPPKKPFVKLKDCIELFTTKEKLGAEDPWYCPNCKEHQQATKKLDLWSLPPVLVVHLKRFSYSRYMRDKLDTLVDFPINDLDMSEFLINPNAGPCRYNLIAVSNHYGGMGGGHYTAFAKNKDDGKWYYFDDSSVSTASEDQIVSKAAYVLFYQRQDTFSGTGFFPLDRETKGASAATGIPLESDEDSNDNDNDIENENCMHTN
How it was run: as §1

[10] = biological target: USP16 (UniProt Q9Y5T5)
Chain of USP16 (Q9Y5T5 whole entry, looked up): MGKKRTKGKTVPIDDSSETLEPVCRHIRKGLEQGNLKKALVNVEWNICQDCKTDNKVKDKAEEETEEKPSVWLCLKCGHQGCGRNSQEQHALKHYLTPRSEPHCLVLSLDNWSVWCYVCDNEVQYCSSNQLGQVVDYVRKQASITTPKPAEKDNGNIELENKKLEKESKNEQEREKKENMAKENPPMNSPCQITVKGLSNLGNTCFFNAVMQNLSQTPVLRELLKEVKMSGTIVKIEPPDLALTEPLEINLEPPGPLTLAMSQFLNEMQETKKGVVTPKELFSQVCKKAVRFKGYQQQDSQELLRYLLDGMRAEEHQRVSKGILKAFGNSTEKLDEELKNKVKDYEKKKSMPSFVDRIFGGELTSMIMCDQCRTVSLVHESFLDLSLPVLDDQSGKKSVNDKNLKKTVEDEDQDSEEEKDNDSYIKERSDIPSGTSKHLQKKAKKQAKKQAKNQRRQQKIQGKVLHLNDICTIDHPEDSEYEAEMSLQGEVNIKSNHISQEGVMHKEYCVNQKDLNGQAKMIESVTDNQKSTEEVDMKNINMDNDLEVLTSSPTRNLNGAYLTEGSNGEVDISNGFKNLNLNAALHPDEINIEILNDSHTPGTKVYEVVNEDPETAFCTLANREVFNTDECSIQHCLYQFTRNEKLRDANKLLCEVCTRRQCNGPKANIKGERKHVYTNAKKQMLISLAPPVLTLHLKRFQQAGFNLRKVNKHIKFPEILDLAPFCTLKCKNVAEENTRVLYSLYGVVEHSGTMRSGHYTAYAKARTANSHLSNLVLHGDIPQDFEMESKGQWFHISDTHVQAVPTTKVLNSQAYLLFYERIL
How it was run: as §1

C/C(=C\CNC(=O)CCl)c1cnn(C)c1.Cl
log2 ratio of Biotin-Ahx-Ub-VS probe labelling [1]: -0.0447 | log2 ratio of Biotin-Ahx-Ub-VS probe labelling [2]: -0.863 | log2 ratio of Biotin-Ahx-Ub-VS probe labelling [3]: 0.0944 | log2 ratio of Biotin-Ahx-Ub-VS probe labelling [4]: 0.0605 | log2 ratio of Biotin-Ahx-Ub-VS probe labelling [5]: -1.27 (active) | log2 ratio of Biotin-Ahx-Ub-VS probe labelling [6]: 0.15 | log2 ratio of Biotin-Ahx-Ub-VS probe labelling [7]: -0.0212 | log2 ratio of Biotin-Ahx-Ub-VS probe labelling [8]: -0.19 | log2 ratio of Biotin-Ahx-Ub-VS probe labelling [9]: -0.476 | log2 ratio of Biotin-Ahx-Ub-VS probe labelling [10]: -0.58
